# Reference: PubChem BioAssay
# Active and inactive are the calls of the source.
# How the values were obtained:
# Albumin (Bos taurus) = Albumin (Bos taurus) (UniProt P02769); assay: bovine serum albumin binders on microarray, profiling panel, artefact control for SMM control protein annotation, biochemical, small-molecule microarray, Alexa647 label, 635/667 nm fluorescence (AID 1118); conditions: BSA-A647 binding, fluorescence 635 nm, higher = more signal;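 note: score merges 667 nm emission intensity and signal-to-noise per printed compound spot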
# [1] = small-molecule microarray binders of probe aXIP, primary screen, biochemical, NeuroSMM set, 635/667 nm fluorescence (AID 1119); conditions: higher = more signal, called active from +8 up or from −8 down;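 note: probe is the protein aXip251-270 applied at 1 µg/mL to compound-printed slides; binding of probe to printed compounds measured as 667 nm fluorescence plus signal to noise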
# [2] = small-molecule binders of probe aNOTCH3, primary screen, biochemical, small-molecule microarray, 635/667 nm fluorescence (AID 1120); conditions: higher = more signal;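 note: probe is a biotin-tagged antibody raised against NOTCH3 rather than NOTCH3 protein; score merges spot fluorescence near 667 nm with spot signal to noise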
# [3] = small-molecule binders of probe aNOTCH2, primary screen, biochemical, small-molecule microarray, 635/667 nm fluorescence (AID 1121); conditions: higher = more signal;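 note: score merges feature fluorescence read at 667 nm with its signal to noise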
# [4] = molecular target: Carbonic anhydrase 2 (Homo sapiens) (UniProt P00918); assay: CAII small-molecule binders, profiling panel, biochemical, small-molecule microarray, Alexa647-labelled CAII (AID 1122); conditions: CAII-A647 binding fluorescence, higher = more signal
# [5] = COS7 lysate on small-molecule microarray, probe aHis, 635 nm (AID 1123); conditions: COS7 cell lysate, fluorescence, higher = more signal;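 note: z-score combines 667nm fluorescence intensity with signal-to-noise per printed compound spot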
# [6] = compound binding in COS7 lysate, probe aLAP1, primary screen, cell lysate, small-molecule microarray (AID 1124); conditions: probe aLAP1, fluorescence, higher = more signal;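 note: lysate comes from COS7 cells expressing LAP1 and is applied at 0.3 µg/mL; score merges spot fluorescence near 667 nm with signal-to-noise over triplicate slides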
# Sam68 (KHDRBS1) = assay: Sam68 small-molecule binders, primary screen, biochemical, small-molecule microarray, 635 nm fluorescence (AID 1125); conditions: small-molecule microarray binding, higher = more signal;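 note: score merges 667 nm channel intensity with signal to noise over triplicate slides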
# [7] = system: Chordin-like protein 2 (CHRDL2); assay: CHRDL2 small-molecule binders, primary screen, biochemical, small-molecule microarray, 635 nm fluorescence (AID 1126); conditions: small-molecule microarray binding, fluorescence 635 nm; higher = more signal;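 note: printed compound slides probed with Chrdl2 protein at 4 µg/mL for 1 h at 4 C; score merges 667 nm emission intensity with signal to noise over three replicate slides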
# [8] = molecular target: Concanavalin-A (Canavalia ensiformis) (UniProt P02866); assay: ConA small-molecule binders, primary screen, artefact control for SMM control protein annotation, biochemical, small-molecule microarray, Alexa647 label, 635 nm (AID 1127); conditions: ConA-A647 binding fluorescence, higher = more signal;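 note: z combines 667 nm emission intensity with signal-to-noise across three replicate slides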
# [9] = anti-His antibody binders, primary screen, artefact control for SMM control protein annotation, biochemical, small-molecule microarray, 635 nm fluorescence (AID 1128); conditions: anti-His Alexa647 antibody binding, higher = more signal;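 note: score merges feature fluorescence with signal-to-noise for each printed compound spot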
# [10] = system: Human papillomavirus type 1a E7 protein (residues 1-88); assay: HPV1a E7 small-molecule binders, primary screen, biochemical, small-molecule microarray, residues 1-88, 635 nm (AID 1129); conditions: small-molecule microarray binding, fluorescence 635 nm; higher = more signal
# [11] = molecular target: Focal adhesion kinase 1 (Homo sapiens) (UniProt Q05397); assay: small-molecule microarray binders of FAK, primary screen, biochemical, 635/667 nm fluorescence, BSA, DTT (AID 1130); conditions: PTK2 binding, 635 nm fluorescence, higher = more signal;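 note: composite of spot emission at 667 nm and signal to noise over triplicate slides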
# [12] = system: Fibrinogen (Alexa647-labelled); assay: fibrinogen binders on compound microarrays, profiling panel, artefact control for SMM control-protein annotation, biochemical, small-molecule microarray, 635/667 nm fluorescence (AID 1131); conditions: fibrinogen-A647 binding fluorescence, higher = more signal;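 note: z-score merges 667 nm fluorescence with per-spot signal-to-noise over triplicate slides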
# [13] = molecular target: Follistatin (Homo sapiens) (UniProt P19883); assay: follistatin binders on small-molecule microarrays, primary screen, biochemical, small-molecule microarray, 635/667 nm fluorescence (AID 1132); conditions: FST binding, 635 nm fluorescence, higher = more signal
# [14] = molecular target: Fibroblast growth factor 2 (Homo sapiens) (UniProt P09038); assay: FGF2 binders on small-molecule microarrays, primary screen, biochemical, small-molecule microarray, 635/667 nm fluorescence (AID 1133); conditions: small-molecule microarray binding, FGF2, fluorescence 635/667; higher = more signal
# [15] = mitochondrial membrane potential change in A549 cells, profiling panel, cell-based, JC-1 fluorescence, basal, 24 h, 100 nL (AID 1138); conditions: higher = more signal;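 note: A549 lung adenocarcinoma cells under basal conditions with no added stimulus; test concentration not given here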
# Lefty1 = Lefty1 binders on small-molecule microarrays, primary screen, biochemical, small-molecule microarray, 635/667 nm fluorescence (AID 1139); conditions: small-molecule microarray binding, fluorescence 635/667; higher = more signal
# [16] = system: wheat germ agglutinin (Triticum aestivum), Alexa647-labelled; assay: wheat germ agglutinin binders on compound microarrays, profiling panel, artefact control for SMM control-protein annotation, biochemical, small-molecule microarray, 635/667 nm fluorescence (AID 1140); conditions: WGA-A647 binding, 635 nm fluorescence, higher = more signal;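 note: score merges 667 nm feature emission with signal to noise over triplicate slides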
# [17] = molecular target: Luciferin 4-monooxygenase (Photinus pyralis) (UniProt P08659); assay: firefly luciferase enzyme inhibitors, primary screen, biochemical, luminescence, purified enzyme, 2006 set (AID 1141); conditions: SteadyGlo luminescence, 30 min, higher = more signal, called active from +8 up or from −8 down;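 note: cell-free assay with purified firefly luciferase at 100 ng per well in PBS; test concentration not given here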
# Sequence of Luciferin 4-monooxygenase (Photinus pyralis) (P08659 whole entry, looked up): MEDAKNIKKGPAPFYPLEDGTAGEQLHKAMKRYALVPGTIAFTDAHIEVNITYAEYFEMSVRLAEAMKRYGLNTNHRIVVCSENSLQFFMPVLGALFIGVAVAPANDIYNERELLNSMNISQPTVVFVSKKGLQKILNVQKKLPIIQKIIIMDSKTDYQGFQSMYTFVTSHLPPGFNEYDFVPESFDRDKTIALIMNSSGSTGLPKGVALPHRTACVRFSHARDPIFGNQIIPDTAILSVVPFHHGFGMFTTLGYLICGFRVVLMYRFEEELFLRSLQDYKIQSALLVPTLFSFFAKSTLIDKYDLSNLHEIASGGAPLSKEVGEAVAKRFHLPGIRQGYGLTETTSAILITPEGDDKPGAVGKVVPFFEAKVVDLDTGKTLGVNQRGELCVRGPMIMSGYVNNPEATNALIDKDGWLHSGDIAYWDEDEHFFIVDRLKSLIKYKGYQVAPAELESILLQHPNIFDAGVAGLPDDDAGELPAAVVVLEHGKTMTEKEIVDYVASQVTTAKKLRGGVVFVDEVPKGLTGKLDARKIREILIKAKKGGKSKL
# Sequence of Concanavalin-A (Canavalia ensiformis) (P02866 whole entry, looked up): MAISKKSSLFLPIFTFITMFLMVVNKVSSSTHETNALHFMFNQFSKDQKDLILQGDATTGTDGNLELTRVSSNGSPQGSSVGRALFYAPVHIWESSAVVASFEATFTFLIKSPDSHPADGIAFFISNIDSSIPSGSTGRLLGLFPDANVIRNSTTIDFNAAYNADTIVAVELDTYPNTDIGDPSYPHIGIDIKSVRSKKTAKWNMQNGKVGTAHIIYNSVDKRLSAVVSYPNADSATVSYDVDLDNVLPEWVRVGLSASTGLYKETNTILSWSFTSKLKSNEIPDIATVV
# Sequence of Focal adhesion kinase 1 (Homo sapiens) (Q05397 whole entry, looked up): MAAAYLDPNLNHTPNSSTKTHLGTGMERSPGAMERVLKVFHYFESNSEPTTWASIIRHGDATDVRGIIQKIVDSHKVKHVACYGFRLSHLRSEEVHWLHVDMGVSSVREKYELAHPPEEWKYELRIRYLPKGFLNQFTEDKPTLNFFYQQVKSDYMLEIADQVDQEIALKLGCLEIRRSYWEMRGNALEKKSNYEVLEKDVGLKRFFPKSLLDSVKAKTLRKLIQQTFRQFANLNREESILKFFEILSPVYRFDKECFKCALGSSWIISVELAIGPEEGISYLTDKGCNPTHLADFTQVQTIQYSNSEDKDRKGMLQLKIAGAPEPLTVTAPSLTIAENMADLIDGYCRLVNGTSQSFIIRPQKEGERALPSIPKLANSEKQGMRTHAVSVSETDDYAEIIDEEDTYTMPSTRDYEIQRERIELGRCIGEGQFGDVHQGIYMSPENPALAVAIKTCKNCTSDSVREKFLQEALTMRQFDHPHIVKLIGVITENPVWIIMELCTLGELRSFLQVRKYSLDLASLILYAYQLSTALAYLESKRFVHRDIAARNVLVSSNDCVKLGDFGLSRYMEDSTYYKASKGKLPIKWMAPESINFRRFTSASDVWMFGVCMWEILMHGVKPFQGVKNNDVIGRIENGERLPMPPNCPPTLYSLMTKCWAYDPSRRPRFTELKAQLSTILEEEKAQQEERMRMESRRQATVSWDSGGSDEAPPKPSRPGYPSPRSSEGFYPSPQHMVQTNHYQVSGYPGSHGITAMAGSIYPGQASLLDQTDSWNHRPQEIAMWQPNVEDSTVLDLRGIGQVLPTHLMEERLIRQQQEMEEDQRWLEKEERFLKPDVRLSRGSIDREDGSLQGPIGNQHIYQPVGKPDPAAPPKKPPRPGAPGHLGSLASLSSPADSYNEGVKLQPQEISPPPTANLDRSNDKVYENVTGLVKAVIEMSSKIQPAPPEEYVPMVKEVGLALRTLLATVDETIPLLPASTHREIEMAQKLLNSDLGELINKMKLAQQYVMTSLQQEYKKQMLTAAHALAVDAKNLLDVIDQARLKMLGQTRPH
# Sequence of Fibroblast growth factor 2 (Homo sapiens) (P09038 whole entry, looked up): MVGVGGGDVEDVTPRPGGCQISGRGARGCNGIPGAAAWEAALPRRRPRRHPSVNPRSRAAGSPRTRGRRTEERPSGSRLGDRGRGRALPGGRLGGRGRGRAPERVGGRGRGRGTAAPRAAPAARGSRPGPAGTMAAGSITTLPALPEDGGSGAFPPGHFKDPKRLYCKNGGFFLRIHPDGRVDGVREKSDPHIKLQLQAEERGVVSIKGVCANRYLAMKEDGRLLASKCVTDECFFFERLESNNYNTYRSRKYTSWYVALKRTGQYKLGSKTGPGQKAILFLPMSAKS
# Sequence of Albumin (Bos taurus) (P02769 whole entry, looked up): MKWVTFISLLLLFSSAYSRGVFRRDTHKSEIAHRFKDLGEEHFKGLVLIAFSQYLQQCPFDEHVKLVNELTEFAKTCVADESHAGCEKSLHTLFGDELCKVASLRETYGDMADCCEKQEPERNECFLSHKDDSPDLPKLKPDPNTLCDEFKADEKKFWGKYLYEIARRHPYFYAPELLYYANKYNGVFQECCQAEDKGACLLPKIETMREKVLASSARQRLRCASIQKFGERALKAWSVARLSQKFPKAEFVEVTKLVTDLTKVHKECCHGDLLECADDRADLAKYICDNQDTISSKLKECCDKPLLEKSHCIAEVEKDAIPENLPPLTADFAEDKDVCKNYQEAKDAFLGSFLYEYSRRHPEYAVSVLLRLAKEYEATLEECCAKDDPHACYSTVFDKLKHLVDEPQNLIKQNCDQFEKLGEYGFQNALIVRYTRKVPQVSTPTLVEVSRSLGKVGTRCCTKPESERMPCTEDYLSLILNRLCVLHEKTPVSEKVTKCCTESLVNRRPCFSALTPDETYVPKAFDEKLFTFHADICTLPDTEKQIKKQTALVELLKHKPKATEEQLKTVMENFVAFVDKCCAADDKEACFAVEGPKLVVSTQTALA
# Sequence of Follistatin (Homo sapiens) (P19883 whole entry, looked up): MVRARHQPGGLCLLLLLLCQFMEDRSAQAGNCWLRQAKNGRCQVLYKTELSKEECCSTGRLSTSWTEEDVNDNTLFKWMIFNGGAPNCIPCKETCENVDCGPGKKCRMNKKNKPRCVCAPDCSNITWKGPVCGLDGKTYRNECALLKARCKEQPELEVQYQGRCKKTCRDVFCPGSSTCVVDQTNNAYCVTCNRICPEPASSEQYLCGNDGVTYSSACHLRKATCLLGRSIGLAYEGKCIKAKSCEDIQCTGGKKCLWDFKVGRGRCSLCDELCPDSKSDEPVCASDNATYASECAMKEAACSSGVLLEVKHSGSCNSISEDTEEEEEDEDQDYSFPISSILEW
SMILES,composite z-score (Albumin (Bos taurus)),composite Z-score [1],composite z-score [2],composite z-score [3],composite z-score [4],composite z-score [5],composite z-score [6],composite z-score (Sam68 (KHDRBS1)),composite z-score [7],composite z-score [8],composite z-score [9],composite z-score [10],composite z-score [11],composite z-score [12],composite z-score [13],composite z-score [14],z-score [15],composite z-score (Lefty1),composite z-score [16],z-score [17]
CC(C)(C)OC(=O)CC[C@]1(C(=O)NCc2ccccc2)COC(c2ccc(OCCCO)cc2)=N1,0.875,0.603 (inactive),0.0128,0.0377,0.673,2.41,1.49,1.25,-1.45,0.255,-0.518,1.25,0.444,0.694,-0.0444,-1.04,0.695,-0.986,1.33,-0.714 (inactive)
COC(=O)C1=CC(c2ccc(CO)cc2)=CC(C2CC2)N(C)C=C1C(=O)OC (stereo not given),0.965,0.498 (inactive),-0.0903,-0.0617,0.874,1.73,0.969,0.862,-0.73,-0.0948,0.822,-0.203,0.883,0.707,-0.743,-0.326,1.63,-0.615,1.28,-1.8 (inactive)
C=CCN1C(=O)[C@]2(O[C@H](CCn3cc([C@H](O)c4ccccc4)nn3)[C@@H]([Si](C)(C)c3ccc(OC)cc3)[C@@H]2C)c2cc(N3CCOC3=O)ccc21,0.318,0.2 (inactive),-0.272,-0.201,0.521,0.8,0.0004,0.745,-0.526,0.804,1.13,1.13,0.783,0.811,-0.447,-0.408,1.89,-0.351,0.514,-0.678 (inactive)
C=CC[C@@]1(C(=O)NCc2ccccc2)N=C(c2ccc(OCCCO)cc2)O[C@@H]1c1ccccc1,0.864,0.118 (inactive),0.0762,-0.061,0.493,2.56,0.268,0.966,-0.353,0.454,1.11,1.16,0.997,-0.017,-0.646,-1.1,0.215,-0.865,0.539,-1.05 (inactive)
COc1ccc([Si](C)(C)[C@H]2[C@H](CC(=O)N(CCO)Cc3ccccc3)O[C@@]3(C(=O)N(Cc4cccc(N5C(=O)COc6ccccc65)c4)c4ccccc43)[C@@H]2C)cc1,-1.06,0.616 (inactive),0.0961,-0.118,0.462,1.69,-0.045,0.897,0.81,1.06,1.11,0.965,1.45,0.147,1.05,1.52,-0.0909,1.26,0.528,-1.8 (inactive)
CC(C)C(=C=CC[C@H](O)c1ccc(OCCO)cc1)C[C@H](O)COCc1ccccc1,0.394,0.813 (inactive),0.0522,-0.179,0.508,1.43,1.04,1.3,0.433,0.673,1.73,1.18,-0.0245,0.749,1.31,1.03,2.47,0.795,0.325,-2.55 (inactive)
O=C1c2ccccc2[C@](Cc2ccccc2I)(C(=O)O)[C@H](c2ccc(CO)cc2)N1Cc1ccccc1Cl,0.953,1.61 (inactive),-0.014,-0.0633,0.608,2.24,1.07,1.3,-0.912,0.944,1.99,1.19,1.04,-0.113,0.0645,-0.354,0.712,0.0911,0.507,-1.28 (inactive)
COC(=O)C1=CC(CCCO)=CC(C2CC2)N(Cc2cc3c(cc2Br)OCO3)C=C1C(=O)OC (stereo not given),1.01,0.305 (inactive),0.102,0.0247,0.92,2.44,1.65,1.3,-0.547,1.07,2.68,0.86,0.149,0.931,-0.107,-0.3,1.27,-0.648,1.4,-1.24 (inactive)
CCOC(=O)C[C@H]1[C@H](OC(=O)c2ccc(-c3ccccc3)cc2)[C@@H](NC(=O)c2ccccc2)c2cc(OCCCO)ccc2N1C(=O)c1ccccc1,0.842,0.0948 (inactive),0.0162,-0.0232,0.395,1.67,0.658,1.33,-0.519,0.818,0.698,0.925,0.372,0.851,-0.129,0.253,2.3,-0.0764,0.646,-0.517 (inactive)
COc1ccc([Si](C)(C)[C@@H]2[C@@H](CC(=O)N3CCC[C@H]3CO)O[C@]3(C(=O)N(Cc4ccc(N5CCC5=O)cc4)c4ccccc43)[C@H]2C)cc1,-0.82,0.566 (inactive),0.0026,-0.0624,0.415,1.05,-0.31,1.31,0.183,1.08,2.01,1.13,0.983,0.406,0.712,0.589,1.55,1.04,0.0389,-1.45 (inactive)
C[C@@H](OCc1ccccc1)C1NC(=O)[C@@]23C(=O)N[C@@H](Cc4ccccc4)C2[C@H](C)[C@@]2(C)O[C@H]2C3/C=C/C/C=C\CNC(=O)[C@@H]2CCCN2C1=O (stereo not given in full),-0.149,-0.216 (inactive),-0.0921,-0.147,0.619,-0.357,-0.296,-0.898,0.377,-0.896,-0.0278,-0.443,-0.709,-0.632,0.0944,0.166,2.49,0.0078,-0.927,-1.45 (inactive)
